# Bioassay records from PubChem BioAssay.
# D2 ag-1: activates the human D2 dopamine receptor | DiscoveRx PathHunter D2 beta-arrestin, luminescence, 90 min; 100% = 57 uM dopamine signal | activation, % (no concentration beside the values) | 360,000 compounds, 0.084% hits; in the data active means activation above about 40%; inconclusive means between about 15% and that limit
# Target sequence (P14416 whole entry, looked up): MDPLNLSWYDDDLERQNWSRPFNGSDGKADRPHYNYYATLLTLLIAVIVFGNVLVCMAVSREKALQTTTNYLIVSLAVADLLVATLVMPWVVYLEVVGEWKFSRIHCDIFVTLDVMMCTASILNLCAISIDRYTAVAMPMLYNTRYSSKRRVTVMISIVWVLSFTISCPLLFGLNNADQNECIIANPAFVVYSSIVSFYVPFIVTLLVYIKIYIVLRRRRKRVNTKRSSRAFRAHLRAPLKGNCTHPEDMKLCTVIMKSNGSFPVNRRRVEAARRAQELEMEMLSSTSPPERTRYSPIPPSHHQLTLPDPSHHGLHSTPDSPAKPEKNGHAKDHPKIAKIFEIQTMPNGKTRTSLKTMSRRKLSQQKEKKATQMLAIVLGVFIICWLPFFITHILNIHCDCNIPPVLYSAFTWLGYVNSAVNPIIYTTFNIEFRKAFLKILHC
#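 DiscoveRx PathHunter D2 beta-arrestin cells (2,100/well) attached overnight, then compound-stimulated 90 min at 37 C in HBSS/10 mM HEPES/0.1% Tween-20 buffer; beta-galactosidase complementation read by luminescence after 1 h at ambient temperature. Dopamine 57 uM final (EC100) as control.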
# D2 PAM-1: D2 dopamine receptor (human) potentiation; 340,000 compounds, 0.34% hits; potentiation, % at 10 µM; HEK293 T-REx D2, calcium flux, EC20 dopamine potentiation; AID 485347;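 active means potentiation over 3 SD above the plate norm, cut at about 30% in these data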; further: 0% is about no effect
#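 Calcium flux readout, no-wash dye, 1 read/s. Inducible HEK293 Trex D2 line, overnight 30 C. Compound alone 180 s (agonist flags), then EC20 dopamine, another 180 s to score potentiation.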
# D2 PAM-2: positive allosteric modulators of human D2 dopamine receptor; 360,000 compounds, 0.23% hits; potentiation, % (no concentration beside the values); DiscoveRx D2 beta-arrestin cells, luminescence, 90 min; 100% = 57 uM dopamine signal; in the data active means potentiation above about 50%; inconclusive means mostly about 30% to 49%
#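 D2 cells co-treated with compound plus 50 nM dopamine (EC20) for 90 min at 37 deg C to detect potentiation. Beta-arrestin recruitment was read as enzyme-fragment luminescence after 1 h at ambient temperature. Full response was set by 57 uM dopamine.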
# D2 ag-2: D2 dopamine receptor (human) agonism | activation, % at 2 µM | 340,000 compounds, 0.53% hits | AID 485358 | HEK293 T-REx D2 cells, calcium flux agonist mode;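 active means activation over 3 SD above normal in the single-dose calcium agonist read, cut at about 30% in these data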; further: 0% is about no effect
#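 Agonism scored from kinetic calcium signal (1 read/sec, 180 s) following compound pin transfer, after a 10 s baseline. Cells: HEK293 Trex line expressing inducible D2 receptor coupled to calcium, dye-loaded after overnight culture at 30 C.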
# D2 antag: antagonists of human D2 dopamine receptor. P14416. HEK293 TREx D2 cells, calcium flux, dopamine EC80. inhibition, % at 10 µM. 340,000 compounds, 2% hits; in the data active means inhibition above about 30%; inactive means below that, where a call was filed; further: 0% is about no effect
#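 Inhibition of EC80 dopamine-driven calcium flux, recorded kinetically, defines activity here; cells are a tetracycline-induced HEK293 T-REx line expressing force-coupled D2.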
# Starred values were filed as active, the others as inactive; ? = inconclusive; nt = no result shown. The list is not random: actives were taken first. Their share in the collection is about 2.4%.
SMILES,D2 ag-1,D2 PAM-1,D2 PAM-2,D2 ag-2,D2 antag
Cc1ccc(CN2CCN(CC3CC4C=CC3C4)CC2)cc1 (centres undefined),-1.8,-26.0,-32.0,0.0,65.4*
CCOC(=O)Nc1ccc2c(c1)Nc1ccccc1S2,10.6,4.2,62.6*,0.8,-7.0
CC(=O)N1CCc2c(sc3c2c(=O)n(-c2ccc(C)cc2)c(=O)n3Cc2c(F)cccc2Cl)C1,nt,18.8,nt,0.9,nt
O=C(CCn1cnnn1)Nc1ccc(F)cc1,-3.8,-4.2,-2.1,2.2,31.9*
COc1ccc(N=C2S/C(=C\c3cc(C)n(C)c3C)C(=O)N2CC(C)C)cc1,-8.1,10.8,-8.0,0.4,13.3
COc1cc(C2c3c(-c4cc(C)ccc4O)n[nH]c3C(=O)N2CCCO)ccc1OCCC(C)C (centres undefined),nt,10.4,nt,4.1,nt
CC1(c2ccccc2)NC(=O)N(CC(=O)N2CCOCC2)C1=O (centres undefined),-3.4,-3.2,-15.9,-0.4,0.3
Fc1ccc(C2=NC(c3cccc(C(F)(F)F)c3)=Nc3ccccc3N2)cc1,nt,-5.6,nt,nt,nt
CC(=O)Nc1ccc(N(C(=O)c2ccco2)C(C(=O)NC2CCCCC2)c2ccccc2)cc1 (centres undefined),0.4,2.1,-11.9,-0.6,36.7*
CC(=O)c1cccc(NC(=O)CN2C(=O)CC(c3ccc(C)cc3C)=Nc3ccccc32)c1,nt,-0.3,nt,1.6,nt
Cc1ccc(-n2nc(CO)c(C(=O)NC(C)c3ccccc3)n2)cc1C (centres undefined),nt,-0.1,nt,nt,nt
CC1(C)C(c2ccccc2)=[N+]([O-])C2(CCCCC2=O)N1O (centres undefined),6.1,4.4,21.4,-0.5,33.4*
CC1(C)CC[C@]2(CO)CC[C@]3(C)C(=CCC4[C@@]5(C)CC[C@H](O)[C@@](C)(CO)C5CC[C@]43C)[C@@H]2C1 (some centres undefined),-2.7,nt,-17.3,nt,nt
C=CCNC(=O)c1cccc(NS(=O)(=O)c2ccc(Cl)cc2)c1,-0.6,-26.0,-7.1,-0.5,-4.4
Cc1ccc2occ(C(=O)c3ccco3)c(=O)c2c1,-1.1,2.5,-2.1,-1.4,38.5*
COc1ccc(NC(=O)CCc2c(C)nc3nc(CNC(=O)OC(C)(C)C)nn3c2C)cc1OC,nt,10.5,nt,nt,nt
Cc1ccc(NC(=S)N2CCC(c3ccccc3)C2)c(Cl)c1 (centres undefined),-2.9,-2.5,-7.4,-1.0,30.1*
O=C(O)CCc1ccc(-c2ccc(Cl)cc2)n1CC(=O)O,-3.3,8.9,-3.5,-0.1,8.6
COc1cc(Cl)c(C)cc1NC(=O)COC(=O)C1=COCCO1,-4.6,-9.0,-6.4,-0.6,31.6*
C[C@@H]1CC2OC(=O)[C@@]3(C)C(=O)CC[C@@](C)(C23)[C@@]1(O)CCc1ccoc1 (some centres undefined),-1.3,-12.6,0.8,0.2,30.1*
Cc1cc(C)n2nc(C(=O)OCC(=O)Nc3ccc(Cl)cc3)nc2n1,0.6,nt,0.0,nt,nt
COc1cccc(-n2c(=O)c3sccc3n(CC(=O)NC3CCCC3)c2=O)c1,-7.5,17.4,-7.9,-0.8,-13.9
OC(COCc1cccs1)CN1CCN(c2ccccc2Cl)CC1 (centres undefined),3.0,-23.6,-31.4,nt,nt
CCCn1c(-c2cccc([N+](=O)[O-])c2)nc2c1c(=O)[nH]c(=O)n2Cc1ccccc1,-4.0,9.9,-1.5,2.4,-4.9
COCCNC(=S)N(CCc1c(C)[nH]c2ccc(Cl)cc12)Cc1cccs1,1.4,2.2,-1.2,0.5,5.3
SMILES,D2 ag-1,D2 PAM-1,D2 PAM-2,D2 ag-2,D2 antag
COc1ccc([C@H]2CC(=O)C=C(c3ccc(C)c4ccccc34)C2)cc1,-3.0,12.2,-6.6,-0.5,-5.4
Cc1ccc(Sc2ccc(N3CCC(C(=O)Nc4ccc(C)c(F)c4)CC3)nn2)cc1,nt,-5.5,nt,0.4,nt
O=C(CCC(=O)N1CCOc2ccc(Cl)cc21)NCCCN1CCN(c2ccccc2F)CC1,0.7,-15.2,-11.4,36.1*,85.8*
Cc1ccccc1N1CCN(CCCCN2C(=O)C3CCCN3C2=O)CC1 (centres undefined),-3.6,-18.7,-31.5,7.6,58.9*
Cc1[nH]c2ccc(C(=O)NCCCN(C)C3CCCCC3)cc2c1C,-5.2,-26.6,-40.1,-0.3,34.0*
O=C(NNC(=O)c1ccc(NC(=O)c2ccccc2)cc1)c1ccc(F)cc1,1.3,4.9,-2.7,-0.6,-2.9
O=[N+]([O-])c1ccc(S(=O)(=O)c2ccccc2)nc1,48.3*,0.6,-65.0,-0.2,-8.3
CC(Sc1nc(-c2ccccc2)cc(C(F)(F)F)n1)C(=O)O (centres undefined),-2.5,17.7,-5.2,-0.6,3.9
COc1cc(OC)cc(C(=O)N2CCN(c3ccccc3F)CC2)c1,-2.7,-0.4,-6.9,0.6,31.0*
Cc1cc(=O)oc2c(C)c(OCC(=O)Nc3cccnc3)ccc12,2.7,-3.2,-0.3,0.3,35.8*
CCOC(=O)c1c(S(=O)(=O)N2CCC(C(=O)Nc3ccccc3OC)CC2)c(C)n(CC)c1C,nt,3.7,nt,0.1,nt
CC12CCC3C(CCC4CC(O)CCC43C)C1CC(O)C2 (centres undefined),-2.0,nt,2.5,nt,nt
S=C(Nc1cc(Cl)cc(Cl)c1)NC1CCN(Cc2ccccc2)CC1,-3.0,-28.1,-26.1,3.4,72.2*
CCCCNC(=O)c1ccc2c(c1)S(=O)(=O)c1ccccc1C2=O,4.6,-7.8,10.9,-1.0,6.8
O/N=C1/CCc2nonc2/C1=N/O,9.8,1.5,-11.5,0.1,39.1*
COc1nnc(-c2ccc(N3CCCCC3)c(NC(=O)c3ccccc3Cl)c2)c2ccccc12,nt,-1.9,nt,0.5,nt
COc1ccccc1OCc1ccc(C(=O)NN)o1,3.8,-19.3,-16.0,-1.0,76.5*
C=CCC(NCc1ccccc1)c1ccco1 (centres undefined),-3.0,40.7*,1.7,0.1,-12.8
CN(C)c1ccc(N/C=C/C(=O)C(C)(C)C)cc1,8.9,-5.6,65.9*,0.1,-7.4
CCOc1ccccc1N1CCN(C(=O)NCc2ccc(C)cc2)CC1,-5.2,32.1*,-18.1,-1.8,30.3*
FC(F)Oc1ccc(NC(=S)NC2CCCCCCC2)cc1,-3.5,15.2,2.1,2.4,33.3*
Cc1ccc(C(=O)Nc2cccc(C(=O)N/N=C/c3ccc(F)cc3)c2)cc1,2.2,-23.5,-15.4,-1.5,31.3*
CCC(c1nnnn1C1CCCC1)N1CCN(c2ccccc2)CC1 (centres undefined),1.4,nt,-8.2,2.2,52.1*
CS(=O)(=O)N1CCCC(C(=O)NCCCN2CCN(Cc3ccccc3)CC2)C1 (centres undefined),-2.4,2.3,-17.5,-0.6,0.7
CC1=C(C(=O)Nc2ccccc2)C(c2cccc(O)c2)n2nc(-c3ccccc3Cl)nc2N1 (centres undefined),nt,nt,nt,-0.4,nt
COc1ccc(CC(=O)NCC2COc3ccccc3O2)cc1 (centres undefined),2.1,3.8,-1.2,0.0,-6.0
Cc1[nH]c2ccccc2c1C(c1ccncc1)N1CCN(c2ccccn2)CC1 (centres undefined),-0.4,-21.0,2.7,35.2*,14.6
Cc1ccc(NC(=O)CN2C(=O)COc3ccc(S(=O)(=O)NC4CCCC4)cc32)cc1N(C)C,nt,-5.7,nt,0.5,nt
